Source: PubChem BioAssay
CYP2C9 inhib = human CYP2C9 inhibition; CYP2C9 Supersomes, luciferin-H conversion, luminescence; 96,000 compounds, 20% hits; inhibition, % at 5 µM; AID 777; P11712;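 active = blocking of liver enzyme CYP2C9 beyond about 50% at 5 µM, limit read from the data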
Target sequence (P11712 whole entry, looked up): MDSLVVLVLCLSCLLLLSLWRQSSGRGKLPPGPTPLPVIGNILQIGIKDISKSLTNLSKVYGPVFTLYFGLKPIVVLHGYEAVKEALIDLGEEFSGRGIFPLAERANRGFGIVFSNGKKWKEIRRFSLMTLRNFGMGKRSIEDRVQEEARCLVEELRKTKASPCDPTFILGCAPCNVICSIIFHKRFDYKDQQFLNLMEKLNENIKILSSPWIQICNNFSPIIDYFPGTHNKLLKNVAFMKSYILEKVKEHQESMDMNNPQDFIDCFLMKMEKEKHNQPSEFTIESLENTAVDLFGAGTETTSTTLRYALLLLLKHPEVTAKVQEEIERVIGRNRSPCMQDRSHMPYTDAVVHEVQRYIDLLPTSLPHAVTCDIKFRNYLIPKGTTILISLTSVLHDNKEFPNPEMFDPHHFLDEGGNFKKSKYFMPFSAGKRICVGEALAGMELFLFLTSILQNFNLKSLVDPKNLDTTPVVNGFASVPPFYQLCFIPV
CYP2C9 activ = increases human cytochrome P450 2C9 activity; 96,000 compounds, 1.4% hits; recombinant CYP2C9, luciferin-H conversion, luminescence; stronger effect = higher value; factor 1 = untreated enzyme, 0 = blocked; P11712; activation factor at 5 µM;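 active = activation factor of 2 or more for CYP2C9 at a 5 µM dose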;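 note: 0 = sulfaphenazole-blocked wells and 1 = vehicle-only wells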
CYP2C19 activ = cytochrome P450 2C19 (human) activation; recombinant CYP2C19, luciferin-H EGE luminescence; stronger effect = higher value; 0 = fully inhibited enzyme, 1 = untreated enzyme; activation factor at 5 µM; 96,000 tested, under 10 active; AID 1025;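 active = activation factor of at least 2 at 5 µM in the primary screen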;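 note: 0 = wells with 2.5 mM tranylcypromine and 1 = vehicle-only wells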
CYP2C19 inhib = inhibitors of human CYP2C19; CYP2C19 Supersomes, luciferin-H EGE luminescence, 30 min; 96,000 compounds, 21% hits; P33261; AID 778; inhibition, % at 5 µM;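 active = CYP2C19 inhibition above a set limit at 5 µM in the primary screen, cut at about 50% in these data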;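 note: plate controls were negative control wells for no effect and 2.5 mM tranylcypromine positive control for full effect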
Cav3 T inh = inhibitors of human Cav3.2 T-type calcium channel; O95180; Cav3.2-expressing cells, Fluo-4 calcium fluorescence FDSS; stronger effect = lower value; B-score at 10 µM; 100,000 compounds, 4% hits; AID 449739;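 active = single-dose well whose peak fluorescence ratio is a statistical outlier from its plate by either plate-standardised score or position-corrected B-score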
The depositor's hits bear a star; . = no result given. This is a sample that favours compounds with a hit; in the whole collection about 27% have one here.

SMILES | CYP2C9 inhib | CYP2C9 activ | CYP2C19 activ | CYP2C19 inhib | Cav3 T inh
O=C(COc1ccccc1Cl)N1CCN(c2ccc([N+](=O)[O-])c(N3CCCCC3)c2)CC1 | 84* | 0.2 | 0.4 | 59* | -2.5
COC(=O)c1c(C)oc2ccc(NS(=O)(=O)c3cc(OC)ccc3OC)cc12 | 15 | 0.8 | 1 | 4 | 0.015
O=C(Nc1ccc(Cl)cc1)c1cc2nc(-c3ccco3)cc(C(F)(F)F)n2n1 | 71* | 0.3 | 0.8 | 17 | 0.79
O=P1(Nn2cnnc2)C=C(c2ccccc2)OC(c2ccccc2)=C1 | -22 | 1.2 | 1 | -4 | 0.19
COc1ccc(C(C(=O)NC(C)(C)C)N(C(=O)CNC(=O)c2cccs2)c2ccc(C)cc2)cc1OC (configuration not stated) | 19 | 0.8 | 0.8 | 18 | .
O=C(O)C(c1ccccc1)c1ccccc1 | . | . | . | . | 0.76
Cc1cc(C)n(C(CC(=O)N2CCc3ccccc3C2)C(=O)O)n1 (configuration not stated) | -1 | 1 | 1 | -3 | 0.61
O=C(CCc1ccc(S(=O)(=O)NCc2ccccc2)cc1)NCc1ccc2c(c1)OCO2 | 76* | 0.2 | 0.4 | 56* | 0.057
CC(NC(=S)NCCc1ccccc1)C(c1cccs1)N1CCN(Cc2ccccc2)CC1 (configuration not stated) | . | . | . | . | -4.6*
COc1cccc(/C=C2/CN(C)CC3=C2OC(N)=C(C#N)C3c2cccc(OC)c2)c1 (configuration not stated) | . | . | . | . | -0.68
COc1ccc2c(c1)S/C(=C\C(=O)c1ccncc1)N2C | 62* | 0.4 | 0.3 | 73* | -0.12
CC(=O)N(CCC(c1ccccc1)c1ccco1)Cc1cccs1 (configuration not stated) | 43 | 0.6 | 0.7 | 32 | -7.4*
NC(=O)c1ccsc1NC(=O)C1CCCN1S(=O)(=O)c1ccc(Cl)cc1 (configuration not stated) | 78* | 0.2 | 0.4 | 61* | -2.2
O=C(O)CCC(=O)N1CCc2cc(S(=O)(=O)N3CCN(c4ccc(F)cc4)CC3)ccc21 | -2 | 1 | 1.1 | -11 | 0.47
Cc1cc(N2CCN(c3cccc(C)c3C)CC2)nc(-c2ccccc2)n1 | . | . | . | . | 1.2
Cc1nc2c3cnn(-c4ccccc4)c3ncn2n1 | 6 | 0.9 | 0.9 | 9 | 0.77
Cn1c(SCC(=O)NC2CC2)nnc1-c1cccc(NC(=O)c2ccccc2F)c1 | 10 | 0.9 | 0.8 | 24 | 0.9
N#Cc1nc(-c2cccs2)oc1NCC1CCCO1 (configuration not stated) | 38 | 0.6 | 0.5 | 55* | 0.14
Cc1cc(C)n(-c2ncnc3sc4c(c23)CCCC4)n1 | 13 | 0.9 | 0.4 | 57* | 0.78
CC(=O)Oc1ccc(C)cc1-n1nc2ccccc2n1 | 21 | 0.8 | 0.6 | 36 | -1.5
CC(C)Cn1c(CCCNC(=O)c2ccc(F)cc2)nc2ccccc21 | 6 | 0.9 | 0.8 | 23 | -2.1
COc1cc(CCNC(=O)c2cnn3ccccc23)cc(OC)c1OC | 17 | 0.8 | 0.6 | 40 | 0.21
c1ccc(-c2nnc(-c3ccco3)n2-c2ccccc2)cc1 | . | . | . | . | 0.041
COc1cc2c(cc1OC)C(c1ccccc1O)N(C1CC(=O)N(c3ccccc3)C1=O)CC2 (configuration not stated) | 17 | 0.8 | 1.1 | -6 | .
CCOc1cc(/C=C2\SC(=S)N(Nc3ccccc3)C2=O)ccc1O | 3 | 1 | 1 | 1 | .
SMILES | CYP2C9 inhib | CYP2C9 activ | CYP2C19 activ | CYP2C19 inhib | Cav3 T inh
CCOC(NC(=O)c1ccccc1)C(NC(=O)c1ccccc1)OCC (configuration not stated) | 16 | 0.8 | 0.5 | 53* | .
CN1c2ccccc2Oc2c(c(=O)n(C)c(=O)n2C)C1c1cccc([N+](=O)[O-])c1 (configuration not stated) | 54* | 0.5 | 0.8 | 23 | 0.42
O=C(COCC(=O)Nc1cccc(C(F)(F)F)c1)Nc1cccc(C(F)(F)F)c1 | 17 | 0.8 | 0.2 | 84* | 0.81
N#CC(c1cccc(Cl)c1)c1ccc2c(C(F)(F)F)cc(C(F)(F)F)nc2n1 (configuration not stated) | 78* | 0.2 | 0.7 | 29 | -9.2*
O=C(CN(Cc1cccs1)C(=O)CCC(=O)Nc1nccs1)NCc1ccccc1 | 64* | 0.4 | 0.2 | 78* | -2.5
CCOC(=O)N1CCC(N2C(=O)c3ccccc3C2Nc2cccnc2)CC1 (configuration not stated) | 12 | 0.9 | 1.1 | -12 | 0.35
Cn1c(=O)c2sccc2n2c(CCCC(=O)NCc3ccc4c(c3)OCO4)nnc12 | 6 | 0.9 | 0.2 | 77* | -0.18
COc1ccc(/C=N/Nc2snc(SC)c2C#N)cc1OC | 61* | 0.4 | 0.4 | 62* | 0.021
CN1CCN(C(=O)c2cn(-c3ccccc3)nc2-c2cccnc2)CC1 | -30 | 1.3 | 1 | -2 | -0.0032
CN(C)c1nc2c(c(=O)n(C)c(=O)n2C)n1Cc1ccccc1 | -8 | 1.1 | 0.6 | 43 | 0.4
COCCN(C(=O)CNC(=O)c1ccco1)C(C(=O)NC1CCCCC1)c1cccs1 (configuration not stated) | . | . | . | . | 0.069
O=c1cc(CN2CCc3ccccc32)nc2sccn12 | 67* | 0.3 | 0.4 | 57* | 0.76
COC(=O)c1ccccc1NC(=O)Cn1cc2c(n1)CCC(C)C2 (configuration not stated) | 61* | 0.4 | 0.9 | 13 | -4.1
Cc1ccccc1-n1c(C)cc(/C=N/NC(=O)c2ccncc2)c1C | 51* | 0.5 | 0.8 | 24 | 0.85
c1ccc(OCCCn2nnc(-c3cccnc3)n2)cc1 | 45 | 0.5 | 0.5 | 51* | 0.15
CCN(CC(=O)NC(C)C)C(=O)c1ccc(S(=O)(=O)N(C)c2ccccc2OC)cc1 | 15 | 0.9 | 0.9 | 8 | -1
COc1ccccc1Cn1nnc2c(=O)[nH]c(C3CCN(C(=O)c4ccc(C)cc4)CC3)nc21 | 66* | 0.3 | 0.7 | 32 | .
Cc1oc(-c2cccc(Cl)c2)nc1CN1CCCC(C(=O)NC(C)c2ccc3c(c2)OCCO3)C1 (configuration not stated) | 81* | 0.2 | 0.1 | 87* | .
CCOC(=O)c1c(NC(=O)C2COc3ccccc3O2)sc(C)c1C (configuration not stated) | . | . | . | . | -2.5
Cc1ccc(S(=O)(=O)N(CC(O)CN2CCCCC2)c2ccccc2)cc1 (configuration not stated) | -3 | 1 | 1 | 2 | 0.63
Cc1cc(NC(=O)CSc2nnc(-c3c[nH]c4ccccc34)n2-c2ccc(Cl)cc2)no1 | -25 | 1.2 | 1.1 | -12 | -0.026
CCOc1ccc(C2CC(c3cccc(OC)c3)Nc3ncnn32)cc1 (configuration not stated) | 95* | 0 | 0.2 | 79* | .
CCOC(=O)CNC(=O)C(=O)c1c(O)[nH]c2ccccc12 | -5 | 1 | 1 | 3 | 0.28
CNC(=O)C1CC(=O)N(Cc2ccccc2)C(=Nc2ccc(OC)cc2)S1 (configuration not stated) | 22 | 0.8 | 0.5 | 49 | -0.58
CCC1=C(OC(=O)N(CC)CC)N2C(=O)OC(=NCCc3c[nH]c4ccccc34)[C@]2(Cc2ccccc2)[C@H]2C1=CC[C@H]1C(=O)N(CC)C(=O)[C@H]12 | . | . | . | . | -0.61
O=C(NCc1cccnc1)C1c2ccccc2C(=O)N1C1CCCC1 (configuration not stated) | 32 | 0.7 | 0.3 | 75* | -0.083
